# Most compounds without a hit are left out; they make up all but 19% or so of the library.
# HT1080 IDH1KD tx: toxicity to HT-1080 IDH1 knockdown cells (counter line) | HT-1080 IDH1 knockdown viability, ATP luminescence, 48 h | Potency, µM (titrated, usually from 46.1 µM), most hits filed as cytotoxic | actives 2% (n = 360,000)
#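 Luminescent ATP read-out (CellTiter-Glo, 10 min at room temperature) after 48 h compound exposure at 37 °C gave viability of IDH1-knockdown HT-1080 cells. Activity was normalised to DMSO and cell-free wells, then fitted as concentration-response curves.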
# TDP1 cell CPT: DT40-hTDP1 cell growth loss with CPT; actives 12% (n = 420,000); AID 686979; Potency, µM (doses to about 46.2 µM), usual class: inhibitors; chicken DT40 Tdp1-/-;hTDP1 cells + 20 nM CPT, ATP luminescence, 48 h; further: nearly all actives have a fitted effect of over 55% in size
#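 Chicken DT40 Tdp1-/- cells complemented with human TDP1, 400 cells/well, exposed to compounds plus 20 nM camptothecin for at least 48 h at 37 C; viability read as ATP content by CellTiter-Glo luminescence.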
# KB-V1 cytotox: kills drug-selected multidrug resistant KB-V1 cells; KB-V1 MDR cells viability, CellTiter-Glo, 72 h; Potency, µM (series often up to 46.1 µM), usual class: cytotoxic; AID 1347076; actives 3.4% (n = 400,000); further: nearly all actives have a fitted effect of over 60% in size
#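 Cells of the MDR subline KB-V1 are plated, dosed with compound at multiple concentrations, and incubated 72 h at 37 degrees C; CellTiter-Glo is then added and luminescence read after 10 min.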
# KB-3-1 cytotox: KB-3-1 parental cell cytotoxicity; Potency, µM (doses to about 46.1 µM), most hits filed as cytotoxic; actives 1.4% (n = 400,000); KB-3-1 viability, CellTiter-Glo ATP luminescence, 72 h; AID 1347075; further: nearly all actives have a fitted effect of over 60% in size
#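 Viability of parental KB-3-1 cells, measured by CellTiter-Glo luminescence, followed a 72 h incubation at 37 °C with pinned compounds in phenol-red-free DMEM containing 10% FBS.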
# DT40 TDP1 no CPT: qHTS for Inhibitors of human tyrosyl-DNA phosphodiesterase 1 (TDP1): qHTS in cells in absence of CPT | DT40 Tdp1-/- hTDP1 cells, no CPT, ATP luminescence, 48 h | Potency, µM (titrated, usually from 46.2 µM), actives largely listed as inhibitors | actives 15% (n = 420,000); further: nearly all actives have a fitted effect of over 55% in size
#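 Stably hTDP1-transfected Tdp1-null chicken DT40 cells were treated with library compounds minus camptothecin and grown for at least 48 hr at 37 °C, after which cellular ATP was quantified by luminescence.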
# HT1080-NT tox: kills 2HG-producing HT-1080-NT fibrosarcoma cells; HT-1080-NT fibrosarcoma viability, CellTiter-Glo ATP luminescence, 48 h; Potency, µM (doses to about 46.1 µM), hits mostly cytotoxic; actives 1.6% (n = 360,000); AID 686970;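 further: NT is the 2HG producing partner of a matched IDH1 knockdown line; nearly all actives have a fitted effect of over 55% in size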
#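 750 cells/well, RPMI + 5% FBS; 2 h settle, compound pin-transfer, 48 h at 37 degrees C. CellTiter-Glo 10 min RT, luminescence. Normalized to DMSO and media-only wells.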
# A number is an active result; 0 = inactive; ? = inconclusive; - = no result shown; [ ] = another dose, or the depositor's remark. The call rests on the fitted dose curve; in most records, active means well fitted curve in the direction sought with a large enough effect; inconclusive means small, poorly fitted or top-dose-only effect, or another doubt; inactive means no such curve, though single readings can be large; an effect the other way counts as inactive or inconclusive.
SMILES,HT1080 IDH1KD tx,TDP1 cell CPT,KB-V1 cytotox,KB-3-1 cytotox,DT40 TDP1 no CPT,HT1080-NT tox
Cc1ccc(-n2nc3c(=O)n(CCCC(=O)NCc4cccc(F)c4)nc(C)c3c2C)cc1,0,?,0,0,14.6µM,0
COc1ccc(NC(=O)c2c(NCc3ccc(C)o3)sc3c2CCCCC3)c(OC)c1,-,9.2µM,0,0,18µM,-
CCCN(CC(=O)Nc1ccccc1OC)C(=O)c1ccncc1,0,0,0,0,0,0
COc1cc(-c2ccc3oc(-c4ccsc4)c(C#CC4(O)CCCCC4)c3c2)cc(OC)c1OC,0,?,0,0,?,0
Cc1ccc(C(=O)NCCn2ccc3ccccc32)cc1[N+](=O)[O-],0,13µM,?,0,8.2µM,0
COC(=O)c1ccc(N2C(c3ccsc3)=Cc3cc4c(cc3C2CC(=O)c2ccco2)OCO4)cc1 (centres undefined),?,20.6µM,?,?,14.6µM,?
CC(C)Cc1nnc(NC(=O)CCC(=O)NC2CCCC2)s1,0,0,0,0,0,0
COC(=O)[C@@]1(Cc2ccc(F)cc2)[C@H]2c3cc(C(=O)N4CCCC4)n(C)c3C[C@H]2CN1C(=O)c1ccccc1,0,23µM,?,0,16µM,0
Fc1ccc(CSc2ccc(-c3ccco3)nn2)cc1,0,?,?,0,?,0
CSc1cc(-c2ccncc2)nc(-c2ccc(Cl)cc2)c1,0,0,0,0,0,0
Cc1ccc2nc(SCc3nc4ccccc4c(=O)[nH]3)[nH]c2c1,0,?,?,0,21µM,0
COc1cc(-c2nc3oc4ccccc4c(=O)c3c(=O)n2Cc2ccco2)cc(OC)c1OC,0,18µM,?,?,21µM,0
Cc1ccc(-c2nn3c(C)nnc3s2)cc1NC(=O)CSc1ccc(Cl)cc1,0,?,0,0,18µM,0
NC(=O)COc1ccc(-c2noc(COc3ccccc3[N+](=O)[O-])n2)cc1,0,0,0,0,0,0
CCN(CC)CCCNC(=O)c1nn(-c2ccc(OC)c(Cl)c2)c(=O)c2c1c1ccccc1n2C,-,?,0,0,16µM,-
Cc1cc(Cl)c(S(=O)(=O)NC2CCCCC2)cc1OCC(=O)Nc1nncs1,?,26µM,0,0,23µM,0
NC(=O)CSc1nc2cc(S(=O)(=O)N3CCOCC3)ccc2o1,0,0,0,0,0,0
COc1ccccc1C(=O)NCC(=O)N/N=C/c1cc(Br)ccc1OCc1ccccc1,0,?,0,0,23.1µM,0
CCS(=O)(=O)c1nc(S(=O)(=O)c2ccc(C)cc2)c(NC)s1,-,0,0,0,0,-
O=C(Nc1ccccn1)C1CCCN(c2ncnc3c2nc2n3CCCCC2)C1 (centres undefined),0,?,0,0,14.6µM,0
O=S1(=O)CCOCCCN1Cc1ccc(F)cc1,-,0,0,0,?,-
COc1ccc(-n2nc3ccc(NC(=O)c4cccc(OCCC(C)C)c4)cc3n2)cc1,-,18µM,?,?,7.3µM,-
CC(=O)Oc1ccc(Cl)cc1/C=C/c1ccc2ccccc2n1,?,?,?,?,29µM,?
COc1ccc(-c2nc3ccc(C)cn3c2Nc2ccc3c(c2)OCO3)cc1,-,0,?,0,0,-
COc1ccccc1-c1cc(C(F)(F)F)n2ncc(C(=O)N3CCc4ccccc4C3)c2n1,0,?,?,0,23µM,0
SMILES,HT1080 IDH1KD tx,TDP1 cell CPT,KB-V1 cytotox,KB-3-1 cytotox,DT40 TDP1 no CPT,HT1080-NT tox
c1ccc2c(NC3CCCC3)nnc(NC3CCCC3)c2c1,0,?,0,0,16µM,0
Cc1c(/C=N/NC(=O)c2cccs2)c2ccccc2n1Cc1ccccc1Cl,0,16µM,?,?,21µM,0
O=C(CCc1ccccc1)N1CCN(c2ccc(F)cc2)CC1,0,0,0,0,0,0
O=C(NC(=S)Nc1ccccc1N1CCCC1)c1ccc([N+](=O)[O-])cc1,0,26µM,?,0,18µM,0
CC(=O)NCCNC(=O)C1(C)Cc2c(-c3ccccc3)ccnc2O1 (centres undefined),0,0,0,0,0,?
Cc1cccc2sc(NC(=O)CCNS(=O)(=O)c3cccs3)nc12,0,18µM,0,0,26µM,0
CC(/C=N/NC(=O)Cc1cc(=O)[nH][nH]1)=C\c1ccccc1,0,0,0,0,0,0
CCOc1cc(CNc2ccc3c(c2)OCCO3)cc(Br)c1OCC,2.3µM,2.6µM,2.6µM,5.2µM,0.82µM,1.8µM
C/C(=N\NC(=O)c1cc(-c2ccc(C)s2)nc2ccccc12)c1cccnc1,?,11.6µM,?,0,?,0
COc1ccccc1NC(=O)c1c(NCc2ccc(C)o2)sc2c1CCC(C)C2 (centres undefined),-,18µM,0,0,?,-
O=C(CN(c1cccc(Br)c1)S(=O)(=O)c1ccccc1)N/N=C/c1cc([N+](=O)[O-])ccc1O,15µM,?,0,?,?,7.3µM
Cc1cccc2c(C(O)c3cn(C)c4ccccc34)c[nH]c12 (centres undefined),-,11µM,0,0,16µM,-
COc1ccc(N2CCN(CCCNC(=O)C(=O)c3c(C)[nH]c4ccccc34)CC2)cc1,0,0,0,?,?,0
Cc1ccc(CN2C(=O)CN(C3CCC(C)CC3)C(=O)C2c2ccc(F)cc2)cc1 (centres undefined),-,0,-,-,?,-
CC(=O)Nc1ccc(S(=O)(=O)NC2CC(=O)N(c3ccc4c(c3)OCCO4)C2)cc1 (centres undefined),0,0,0,0,0,0
Cc1cc(C)cc(C(O)c2ncc(-c3ccccc3F)[nH]2)c1 (centres undefined),0,?,0,0,?,0
CC(NC(=O)c1ccc2c(c1)sc1nc(-c3ccc(F)cc3)cn12)C12CC3CC(CC(C3)C1)C2 (centres undefined),-,0,-,-,0,-
OCCN(CCO)c1ccc(C(c2ccccc2Cl)c2ccc(N(CCO)CCO)cc2Cl)c(Cl)c1,?,?,0,?,18µM,0
COC(=O)c1cccc(NC(=O)Nc2ccccc2OC)c1,0,?,0,0,?,0
CCOC(=O)CN1CCS(=O)(=O)CC1,0,0,?,0,0,0
CC(=O)CC1c2cc(F)ccc2C=C(c2ccsc2)N1c1ccc(C#CC2(O)CCCCC2)cc1 (centres undefined),?,?,?,?,23.1µM,?

# Bioassay records from PubChem BioAssay.
